This note sets out measurements from PubChem BioAssay (NCATS).

Records with an inconclusive call do not appear. The source made the active and inactive calls. Calls come from the whole dose curve; as a rule, active = well fitted curve in the direction sought with a large enough effect; inconclusive = small, poorly fitted or top-dose-only effect, or another doubt; inactive = no such curve, though single readings can be large; an effect the other way counts as inactive or inconclusive.
Potency is the fitted concentration of half-maximal effect.

One assay can be described thus: Identifying Small Molecule Inhibitors of Pancreatic Cancer Stem Cells (A2780, Spheroid) (AID 1259357).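 For viability (percent of control): 100% = DMSO treated cells and 0% = wells without cells.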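 Note: compound exposure lasted 48 h before the ATP luminescence read.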 Particulars: Potency: A2780 spheroid viability; series mostly up to 46.1 µM; viability (percent of control): at the top concentration. The method in brief:
(§1)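 Monolayer and spheroid cultures are compared. Spheroids form over 14 days in stem cell medium on hydrogel-coated low-attachment plates, then are exposed to compound for 48 h before CellTiter-Glo luminescence.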
`Cc1c(C(=O)Nc2ccc(N3C[C@@H](C)O[C@@H](C)C3)nc2)cccc1-c1ccc(OC(F)(F)F)cc1`: the “viability (percent of control)” value was 51.8% (inactive).

`CN(C)CCN(C)C(=O)c1ccc(NC(=O)Nc2ccc(-c3nc(N4CCOCC4)c4ccn(CC(F)(F)F)c4n3)cc2)cc1`: the Potency is 0.418 µM (active).

Take `CC(=O)NCCC(=O)N[C@@H](CCC(N)=O)C(=O)N[C@@H](CO)C(=O)N[C@@H](CCC(N)=O)C(=O)N[C@@H](CCC(N)=O)C(=O)N[C@H](C(=O)N[C@@H](Cc1ccccc1)C(=O)N[C@]1(C)CCCCCCC=CCCC[C@@](C)(C(=O)N[C@@H](CCC(N)=O)C(=O)N[C@@H](CC(N)=O)C(N)=O)NC(=O)[C@H](CC(C)C)NC(=O)[C@H](CC(C)C)NC(=O)[C@@H](CCCNC(=N)N)NC(=O)[C@H](Cc2c[nH]c3ccccc23)NC(=O)[C@H](CC(C)C)NC(=O)[C@H](CC(N)=O)NC1=O)[C@H](C)O`: the “viability (percent of control)” value is 103% (inactive).

For `C[C@@H](O[C@H]1OCCN(Cc2n[nH]c(=O)[nH]2)[C@@H]1c1ccc(F)cc1)c1cc(C(F)(F)F)cc(C(F)(F)F)c1`, the Potency is 18.7 µM (active).

A further assay can be described thus: Identifying Small Molecule Inhibitors of Pancreatic Cancer Stem Cells (SN12C, Adherent) (AID 1259358).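 Note: cell survival measured after 48 h of compound exposure.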 As to conditions: viability/growth inhibition; series mostly up to 46.1 µM; viability (percent of control): at the top concentration. The method in brief:
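After a 4 h attachment period, compounds were pinned into wells and cultures held 48 h under standard incubator conditions. Viability was then measured as CellTiter-Glo luminescence following 10 min at room temperature.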
With `CCCCc1ccc(NS(=O)(=O)c2ccc(C)c(C(=O)N3CCN(c4cccc(C)c4C)CC3)c2)cc1`, the “viability (percent of control)” value is 112% (inactive).

`Cc1c(C(=O)Nc2ccc(N3C[C@@H](C)O[C@@H](C)C3)nc2)cccc1-c1ccc(OC(F)(F)F)cc1`: the “viability (percent of control)” value is 89.5% (inactive).

Regarding `CC(=O)NCCC(=O)N[C@@H](CCC(N)=O)C(=O)N[C@@H](CO)C(=O)N[C@@H](CCC(N)=O)C(=O)N[C@@H](CCC(N)=O)C(=O)N[C@H](C(=O)N[C@@H](Cc1ccccc1)C(=O)N[C@]1(C)CCCCCCC=CCCC[C@@](C)(C(=O)N[C@@H](CCC(N)=O)C(=O)N[C@@H](CC(N)=O)C(N)=O)NC(=O)[C@H](CC(C)C)NC(=O)[C@H](CC(C)C)NC(=O)[C@@H](CCCNC(=N)N)NC(=O)[C@H](Cc2c[nH]c3ccccc23)NC(=O)[C@H](CC(C)C)NC(=O)[C@H](CC(N)=O)NC1=O)[C@H](C)O`, the “viability (percent of control)” value was 123% (inactive).

`CCOC(=O)[C@@H](N)CCC(=O)N[C@@H](CSCc1ccccc1)C(=O)N[C@@H](C(=O)OCC)c1ccccc1`: the “viability (percent of control)” value was 112% (inactive).

Regarding `C[C@@H](O[C@H]1OCCN(Cc2n[nH]c(=O)[nH]2)[C@@H]1c1ccc(F)cc1)c1cc(C(F)(F)F)cc(C(F)(F)F)c1`, the Potency is 18.7 µM (active).

On to `CC(O)=C(C#N)C(=O)Nc1ccc(C(F)(F)F)cc1`, for which the “viability (percent of control)” value is 89.3% (inactive).

Another assay can be described thus: Identifying Small Molecule Inhibitors of Pancreatic Cancer Stem Cells (SN12C, Spheroid) (AID 1259360).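 For viability (% of control): 100% = DMSO-treated cells and 0% = wells without cells.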 Particulars: Potency: SN12C spheroid viability; series mostly up to 46.1 µM; viability (% of control): at the top concentration. An outline of the steps: as §1
Take `O=C(Nc1ccc(OC(F)(F)F)cc1)c1sccc1NCc1ccnc2ccccc12`: the Potency is 23.5 µM (active).

In the case of `CN(C)CCN(C)C(=O)c1ccc(NC(=O)Nc2ccc(-c3nc(N4CCOCC4)c4ccn(CC(F)(F)F)c4n3)cc2)cc1`, the Potency is 0.264 µM (active).

In the case of `CC(=O)NCCC(=O)N[C@@H](CCC(N)=O)C(=O)N[C@@H](CO)C(=O)N[C@@H](CCC(N)=O)C(=O)N[C@@H](CCC(N)=O)C(=O)N[C@H](C(=O)N[C@@H](Cc1ccccc1)C(=O)N[C@]1(C)CCCCCCC=CCCC[C@@](C)(C(=O)N[C@@H](CCC(N)=O)C(=O)N[C@@H](CC(N)=O)C(N)=O)NC(=O)[C@H](CC(C)C)NC(=O)[C@H](CC(C)C)NC(=O)[C@@H](CCCNC(=N)N)NC(=O)[C@H](Cc2c[nH]c3ccccc23)NC(=O)[C@H](CC(C)C)NC(=O)[C@H](CC(N)=O)NC1=O)[C@H](C)O`, the “viability (% of control)” value was 111% (inactive).

Consider `CCOC(=O)[C@@H](N)CCC(=O)N[C@@H](CSCc1ccccc1)C(=O)N[C@@H](C(=O)OCC)c1ccccc1`, for which the “viability (% of control)” value is 92.6% (inactive).

Regarding `C[C@@H](O[C@H]1OCCN(Cc2n[nH]c(=O)[nH]2)[C@@H]1c1ccc(F)cc1)c1cc(C(F)(F)F)cc(C(F)(F)F)c1`, the Potency was 20.9 µM (active).

As to `CC(O)=C(C#N)C(=O)Nc1ccc(C(F)(F)F)cc1`, the “viability (% of control)” value is 90.3% (inactive).
